Laboratory results taken from PubChem BioAssay (NCATS).
Inconclusive results are not listed. Calls of active or inactive are those of the source. Calls follow the shape of the dose curve; as a rule, active = well fitted cell-killing curve with a large enough effect; inconclusive = small, poorly fitted or top-dose-only effect, or effect the other way; inactive = flat fitted curve, though single readings scatter.

tested on: SKOV3; experiment: Primary qHTS to identify gynecologic anti-cancer compounds using libraries of approved drugs and bioactive compounds (AID 1345084); conditions: Gynecologic cancer cell panel viability, ATPlite luminescence, 48 h; series mostly up to 57.5 µM; activity change, negative = cytotoxicity: at the top concentration; also: nearly all actives have a fitted effect of over 55% in size
Outline: (§1)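 48 h compound exposure at 37 C, 5% CO2; five-point qHTS. ATPlite luminescence readout of cell ATP.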
% is scaled to controls: 0 for no effect and ±100 for the full control effect; potency is read from the fitted curve at half-maximal effect.

Row | Compound | activity change, negative = cytotoxicity | Potency
1 | CC(C)(C)c1nnc(NS(=O)(=O)c2ccc(N)cc2)s1 | 3.39% (inactive) | –
2 | N=C(N)N | 20.5% (inactive) | –
3 | Cc1ccc(C(=O)c2ccc(CC(=O)O)n2C)cc1 | -5.67% (inactive) | –
4 | CCCCCCCC/C=C/C(=O)O | -9.37% (inactive) | –
5 | O=C(/C=C/c1ccccc1)NCCO | 7.77% (inactive) | –
6 | COc1cc2c3cc1Oc1cc(ccc1O)C[C@@H]1c4c(cc(OC)c(O)c4Oc4ccc(cc4)C[C@@H]3N(C)CC2)CC[N+]1(C)C | -11.1% (inactive) | –
7 | O=C(O)Cc1ccc2c(c1)C(=O)c1ccccc1CO2 | 3.83% (inactive) | –
8 | O=C(Nc1ccc(C(=O)O)c(O)c1)c1ccccc1 | -23% (inactive) | –
9 | CO[C@@]1(NC(=O)Cc2cccs2)C(=O)N2C(C(=O)O)=C(COC(N)=O)CS[C@@H]21 | -12% (inactive) | –
10 | Nc1ccc(O)c(C(=O)O)c1 | 12.1% (inactive) | –
11 | C=CCCCCCCCCC(=O)O | -5.52% (inactive) | –
12 | Nc1c(CC(=O)O)cccc1C(=O)c1ccc(Br)cc1 | -0.489% (inactive) | –
13 | O=C(OCc1ccccc1)c1ccccc1 | 12% (inactive) | –
14 | CCCCCCCCCCCCOCCO | 1.31% (inactive) | –
15 | CN(C)[C@@H]1C(=O)C(C(=O)NCN2CCCC2)=C(O)[C@@]2(O)C(=O)C3=C(O)c4c(O)cccc4[C@@](C)(O)C3C[C@@H]12 (stereo partly specified) | 8.53% (inactive) | –
16 | O=C(O)Cc1ccc(-c2ccccc2)cc1 | 21.9% (inactive) | –
17 | Cc1c(Nc2ncccc2C(=O)O)cccc1C(F)(F)F | -0.735% (inactive) | –
18 | CC(C(=O)O)c1ccc2c(c1)[nH]c1ccc(Cl)cc12 (stereo unspecified) | – | inactive

Row | Compound | activity change, negative = cytotoxicity | Potency
19 | CCCOC(=O)c1ccc(O)cc1 | 6.3% [at 116 µM] (inactive) | –
20 | CCCCCCCCCCCC(=O)[O][Sn]([CH2]CCC)([CH2]CCC)[O]C(=O)CCCCCCCCCCC | 3.15% (inactive) | –
21 | O=C(O)/C=C\C(=O)O | -2.9% (inactive) | –
22 | CCOC(=O)c1ccccc1O | 16.5% (inactive) | –
23 | Cc1c(N)c(=O)n(-c2ccccc2)n1C | -7.63% (inactive) | –
24 | C[N+]1(C)[C@@H]2CC(OC(=O)[C@H](CO)c3ccccc3)C[C@H]1[C@@H]1O[C@@H]12 (stereo partly specified) | 6.26% (inactive) | –
25 | c1ccc2sc(SSc3nc4ccccc4s3)nc2c1 | 0% [at 25.3 µM] (inactive) | –
26 | COc1cc(NC(C)CCCN)c2ncccc2c1 (stereo unspecified) | 1.95% (inactive) | –
27 | CCCC(=O)OC[C@@H](OC(=O)CCC)[C@@H](OC(=O)CCC)[C@H](Cn1c2nc(=O)[nH]c(=O)c-2nc2cc(C)c(C)cc21)OC(=O)CCC | -8.91% (inactive) | –
28 | CC(=O)c1ccc(OCC(=O)N2CCCCC2)cc1 | 8.97% (inactive) | –
29 | CN(C)CCn1nnnc1SCC1=C(C(=O)O)N2C(=O)[C@@H](NC(=O)Cc3csc(N)n3)[C@H]2SC1 | -1.2% (inactive) | –
30 | CCCCCCCCCCCCCCCC(=O)OC(C)C | 14.6% (inactive) | –
31 | CCCCCCCCCCCCCCCCCC(=O)O | 13.5% (inactive) | –
32 | CNC(=O)c1c(I)c(NC(=O)CCCCC(=O)Nc2c(I)c(C(=O)O)c(I)c(C(=O)NC)c2I)c(I)c(C(=O)O)c1I | 0.786% (inactive) | –
33 | CCC1C(=O)OCC1Cc1cncn1C (stereo unspecified) | 0% (inactive) | –
34 | Nc1ccc(C(=O)O)c(O)c1 | -12.9% (inactive) | –
35 | [O-][n+]1ccccc1SSc1cccc[n+]1[O-] | – | 794 nM (active)

tested on: Tov-21-G; experiment: as above; conditions: Gynecologic cancer cell panel viability, ATPlite luminescence, 48 h; series mostly up to 57.5 µM; activity change, negative = cytotoxicity: at the top concentration
Outline: as §1

Row | Compound | activity change, negative = cytotoxicity | Potency
36 | CC(C)(C)c1nnc(NS(=O)(=O)c2ccc(N)cc2)s1 | -5.44% (inactive) | –
37 | N=C(N)N | -1.17% (inactive) | –
38 | Cc1ccc(C(=O)c2ccc(CC(=O)O)n2C)cc1 | -0.113% (inactive) | –
39 | CCCCCCCC/C=C/C(=O)O | -1.22% (inactive) | –
40 | O=C(/C=C/c1ccccc1)NCCO | 7.92% (inactive) | –
41 | COc1cc2c3cc1Oc1cc(ccc1O)C[C@@H]1c4c(cc(OC)c(O)c4Oc4ccc(cc4)C[C@@H]3N(C)CC2)CC[N+]1(C)C | 5.6% (inactive) | –
42 | O=C(O)Cc1ccc2c(c1)C(=O)c1ccccc1CO2 | -4.45% (inactive) | –
43 | O=C(Nc1ccc(C(=O)O)c(O)c1)c1ccccc1 | -8.07% (inactive) | –
44 | CO[C@@]1(NC(=O)Cc2cccs2)C(=O)N2C(C(=O)O)=C(COC(N)=O)CS[C@@H]21 | -5.04% (inactive) | –
45 | Nc1ccc(O)c(C(=O)O)c1 | -0.333% (inactive) | –
46 | C=CCCCCCCCCC(=O)O | -6.25% (inactive) | –
47 | Nc1c(CC(=O)O)cccc1C(=O)c1ccc(Br)cc1 | 5.06% (inactive) | –
48 | O=C(OCc1ccccc1)c1ccccc1 | -1.94% (inactive) | –
49 | CCCCCCCCCCCCOCCO | 2.54% (inactive) | –
50 | CN(C)[C@@H]1C(=O)C(C(=O)NCN2CCCC2)=C(O)[C@@]2(O)C(=O)C3=C(O)c4c(O)cccc4[C@@](C)(O)C3C[C@@H]12 (stereo partly specified) | -2.41% (inactive) | –
51 | O=C(O)Cc1ccc(-c2ccccc2)cc1 | 5.45% (inactive) | –
52 | Cc1c(Nc2ncccc2C(=O)O)cccc1C(F)(F)F | -17.4% (inactive) | –
53 | CC(C(=O)O)c1ccc2c(c1)[nH]c1ccc(Cl)cc12 (stereo unspecified) | – | inactive

Row | Compound | activity change, negative = cytotoxicity | Potency
54 | CCCOC(=O)c1ccc(O)cc1 | -0.616% [at 116 µM] (inactive) | –
55 | CCCCCCCCCCCC(=O)[O][Sn]([CH2]CCC)([CH2]CCC)[O]C(=O)CCCCCCCCCCC | -2.96% (inactive) | –
56 | O=C(O)/C=C\C(=O)O | 7.77% (inactive) | –
57 | CCOC(=O)c1ccccc1O | -0.237% (inactive) | –
58 | Cc1c(N)c(=O)n(-c2ccccc2)n1C | -4.81% (inactive) | –
59 | C[N+]1(C)[C@@H]2CC(OC(=O)[C@H](CO)c3ccccc3)C[C@H]1[C@@H]1O[C@@H]12 (stereo partly specified) | 1.24% (inactive) | –
60 | c1ccc2sc(SSc3nc4ccccc4s3)nc2c1 | -0.424% [at 25.3 µM] (inactive) | –
61 | COc1cc(NC(C)CCCN)c2ncccc2c1 (stereo unspecified) | -18.6% (inactive) | –
62 | CCCC(=O)OC[C@@H](OC(=O)CCC)[C@@H](OC(=O)CCC)[C@H](Cn1c2nc(=O)[nH]c(=O)c-2nc2cc(C)c(C)cc21)OC(=O)CCC | -20.8% (inactive) | –
63 | CC(=O)c1ccc(OCC(=O)N2CCCCC2)cc1 | -9.3% (inactive) | –
64 | CCOc1ccc2nc(S(N)(=O)=O)sc2c1 | -2.22% (inactive) | –
65 | CN(C)CCn1nnnc1SCC1=C(C(=O)O)N2C(=O)[C@@H](NC(=O)Cc3csc(N)n3)[C@H]2SC1 | 0.153% (inactive) | –
66 | CCCCCCCCCCCCCCCC(=O)OC(C)C | -0.938% (inactive) | –
67 | CCCCCCCCCCCCCCCCCC(=O)O | -0.844% (inactive) | –
68 | CNC(=O)c1c(I)c(NC(=O)CCCCC(=O)Nc2c(I)c(C(=O)O)c(I)c(C(=O)NC)c2I)c(I)c(C(=O)O)c1I | 4.77% (inactive) | –
69 | CCC1C(=O)OCC1Cc1cncn1C (stereo unspecified) | 3.07% (inactive) | –
70 | Nc1ccc(C(=O)O)c(O)c1 | 1.23% (inactive) | –
71 | [O-][n+]1ccccc1SSc1cccc[n+]1[O-] | – | 1410 nM (active)
